# Data taken from publication PMC11006913.
# Numbering of substitutions follows the chain as printed.
# Columns and labels:
# Assay in all cases: PBM; 200 nM protein, PBS
# Settings in all cases: dsDNA, one strand shown
# HOXB9 [1] = target: HOXB9 (Homo sapiens, UniProt P17482 171-250, T197M)
# HOXC9 [2] = target: HOXC9 (Homo sapiens, UniProt P31274 178-260, K195R)
# HOXA7 [3] = target: HOXA7 (Homo sapiens, UniProt P31268 116-202)
# HOXB6 [4] = target: HOXB6 (Homo sapiens, UniProt P17509 132-218, K202E)
# HOXB9 [5] = target: HOXB9 (Homo sapiens, UniProt P17482 171-250)
# HOXC9 [6] = target: HOXC9 (Homo sapiens, UniProt P31274 178-260)
# HOXC9 [7] = target: HOXC9 (Homo sapiens, UniProt P31274 178-260, R193K)
# HOXC10 [8] = target: HOXC10 (Homo sapiens, UniProt Q9NYD6 254-340, K271E)
# HOXB9 [9] = target: HOXB9 (Homo sapiens, UniProt P17482 171-250, R186Q)
# HOXC9 [10] = target: HOXC9 (Homo sapiens, UniProt P31274 178-260, R222W)
# HOXA7 [11] = target: HOXA7 (Homo sapiens, UniProt P31268 116-202, W177C)
# HOXB6 [12] = target: HOXB6 (Homo sapiens, UniProt P17509 132-218)
# HOXC10 [13] = target: HOXC10 (Homo sapiens, UniProt Q9NYD6 254-340)
# HOXD13 [14] = target: HOXD13 (Homo sapiens, UniProt P35453 263-343, T313R)
# HOXD13 [15] = target: HOXD13 (Homo sapiens, UniProt P35453 263-343)
# HOXD13 [16] = target: HOXD13 (Homo sapiens, UniProt P35453 263-343, T313A)
# VENTX [17] = target: T1, VENTX (Homo sapiens, UniProt O95231 78-163, R121Q)
# T1 sequence: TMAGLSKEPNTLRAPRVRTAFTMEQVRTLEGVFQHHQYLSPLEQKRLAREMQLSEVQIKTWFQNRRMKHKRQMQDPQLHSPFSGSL
# VENTX [18] = target: T2, VENTX (Homo sapiens, UniProt O95231 78-163)
# T2 sequence: T1 sequence with Q44R
# VENTX [19] = target: T3, VENTX (Homo sapiens, UniProt O95231 78-163, Y115F)
# T3 sequence: T1 sequence with Y38F, Q44R
# CRX = CRX (Homo sapiens, UniProt O43186 26-111, R41L)
# MSX2 [20] = target: MSX2 (Homo sapiens, UniProt P35548 130-214, R199I)
# MSX2 [21] = target: MSX2 (Homo sapiens, UniProt P35548 130-214)
# MSX2 [22] = target: MSX2 (Homo sapiens, UniProt P35548 130-214, F161Y)
# ALX1 [23] = target: ALX1 (Homo sapiens, UniProt Q15699 118-204, L144V)
# ALX1 [24] = target: ALX1 (Homo sapiens, UniProt Q15699 118-204, L144R)
# ALX1 [25] = target: ALX1 (Homo sapiens, UniProt Q15699 118-204)
# Chain of ALX1 (Homo sapiens, UniProt Q15699 118-204) (Q15699 118-204): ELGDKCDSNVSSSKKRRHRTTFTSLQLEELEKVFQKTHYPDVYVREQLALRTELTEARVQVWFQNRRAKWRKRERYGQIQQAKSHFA
# Chain of HOXC10 (Homo sapiens, UniProt Q9NYD6 254-340, K271E) (Q9NYD6 254-340 K271E): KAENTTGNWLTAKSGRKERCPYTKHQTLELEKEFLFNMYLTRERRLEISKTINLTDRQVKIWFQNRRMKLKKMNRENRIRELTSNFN
# Chain of HOXC9 (Homo sapiens, UniProt P31274 178-260, R222W) (P31274 178-260 R222W): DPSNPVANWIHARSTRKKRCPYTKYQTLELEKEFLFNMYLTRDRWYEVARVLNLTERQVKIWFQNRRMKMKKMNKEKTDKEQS
# Chain of HOXB9 (Homo sapiens, UniProt P17482 171-250) (P17482 171-250): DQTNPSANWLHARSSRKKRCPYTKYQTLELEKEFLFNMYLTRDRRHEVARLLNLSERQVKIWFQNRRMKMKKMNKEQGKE
# Chain of HOXB9 (Homo sapiens, UniProt P17482 171-250, R186Q) (P17482 171-250 R186Q): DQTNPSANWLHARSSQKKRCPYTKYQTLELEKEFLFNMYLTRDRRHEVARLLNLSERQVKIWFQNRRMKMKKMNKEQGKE
# Chain of HOXC9 (Homo sapiens, UniProt P31274 178-260) (P31274 178-260): as the sequence (P31274 178-260 R222W) above, with W45R counted along it
# Chain of HOXB9 (Homo sapiens, UniProt P17482 171-250, T197M) (P17482 171-250 T197M): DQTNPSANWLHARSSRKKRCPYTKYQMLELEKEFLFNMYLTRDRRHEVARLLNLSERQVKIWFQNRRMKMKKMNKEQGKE
# Chain of HOXB6 (Homo sapiens, UniProt P17509 132-218, K202E) (P17509 132-218 K202E): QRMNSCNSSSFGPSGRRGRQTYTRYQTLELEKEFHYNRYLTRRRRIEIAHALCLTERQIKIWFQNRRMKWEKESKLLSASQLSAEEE
# Chain of HOXC9 (Homo sapiens, UniProt P31274 178-260, K195R) (P31274 178-260 K195R): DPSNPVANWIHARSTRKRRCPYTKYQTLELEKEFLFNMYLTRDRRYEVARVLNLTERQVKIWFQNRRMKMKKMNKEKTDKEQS
# Chain of HOXC9 (Homo sapiens, UniProt P31274 178-260, R193K) (P31274 178-260 R193K): as the sequence (P31274 178-260 R222W) above, with R16K, W45R counted along it
# Chain of HOXA7 (Homo sapiens, UniProt P31268 116-202) (P31268 116-202): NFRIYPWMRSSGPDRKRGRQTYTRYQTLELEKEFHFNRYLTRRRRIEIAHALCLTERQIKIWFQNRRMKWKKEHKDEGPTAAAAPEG
# Chain of HOXD13 (Homo sapiens, UniProt P35453 263-343, T313R) (P35453 263-343 T313R): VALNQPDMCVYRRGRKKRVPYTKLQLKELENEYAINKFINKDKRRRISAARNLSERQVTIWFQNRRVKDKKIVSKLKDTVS
# Chain of HOXC10 (Homo sapiens, UniProt Q9NYD6 254-340) (Q9NYD6 254-340): as the sequence (Q9NYD6 254-340 K271E) above, with E18K counted along it
# Chain of HOXB6 (Homo sapiens, UniProt P17509 132-218) (P17509 132-218): as the sequence (P17509 132-218 K202E) above, with E71K counted along it
# Chain of HOXA7 (Homo sapiens, UniProt P31268 116-202, W177C) (P31268 116-202 W177C): as the sequence (P31268 116-202) above, with W62C counted along it
# Chain of MSX2 (Homo sapiens, UniProt P35548 130-214) (P35548 130-214): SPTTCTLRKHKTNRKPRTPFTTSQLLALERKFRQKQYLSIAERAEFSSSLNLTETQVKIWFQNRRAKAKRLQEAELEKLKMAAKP
# Chain of ALX1 (Homo sapiens, UniProt Q15699 118-204, L144R) (Q15699 118-204 L144R): as the sequence (Q15699 118-204) above, with L27R counted along it
# Chain of MSX2 (Homo sapiens, UniProt P35548 130-214, R199I) (P35548 130-214 R199I): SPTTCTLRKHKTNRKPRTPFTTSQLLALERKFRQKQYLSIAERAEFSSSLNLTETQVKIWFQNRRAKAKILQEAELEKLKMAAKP
# Chain of CRX (O43186 26-111 R41L): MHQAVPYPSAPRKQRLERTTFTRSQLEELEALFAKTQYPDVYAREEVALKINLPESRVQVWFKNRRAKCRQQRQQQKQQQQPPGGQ
# Chain of HOXD13 (Homo sapiens, UniProt P35453 263-343) (P35453 263-343): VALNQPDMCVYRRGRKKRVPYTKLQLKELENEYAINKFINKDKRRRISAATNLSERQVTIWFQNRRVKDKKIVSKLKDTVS
# Chain of ALX1 (Homo sapiens, UniProt Q15699 118-204, L144V) (Q15699 118-204 L144V): as the sequence (Q15699 118-204) above, with L27V counted along it
# Chain of HOXD13 (Homo sapiens, UniProt P35453 263-343, T313A) (P35453 263-343 T313A): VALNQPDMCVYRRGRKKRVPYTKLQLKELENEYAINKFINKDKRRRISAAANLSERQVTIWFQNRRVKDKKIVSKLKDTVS
# Chain of MSX2 (Homo sapiens, UniProt P35548 130-214, F161Y) (P35548 130-214 F161Y): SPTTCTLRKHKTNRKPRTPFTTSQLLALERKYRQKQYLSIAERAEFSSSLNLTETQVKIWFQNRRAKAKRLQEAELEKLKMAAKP
sequence,measurement,setting,value
GACATTAA,binding signal,HOXB9 [1],"10 upbm affinity estimate (log intensity, higher = more binding, comparable within an allelic series)"
same,binding signal,HOXC9 [2],"12.6 upbm affinity estimate (log intensity, higher = more binding, comparable within an allelic series)"
same,binding signal,HOXA7 [3],"11.2 upbm affinity estimate (log intensity, higher = more binding, comparable within an allelic series)"
same,binding signal,HOXB6 [4],"10 upbm affinity estimate (log intensity, higher = more binding, comparable within an allelic series)"
same,binding signal,HOXB9 [5],"11.8 upbm affinity estimate (log intensity, higher = more binding, comparable within an allelic series)"
same,binding signal,HOXC9 [6],"12.6 upbm affinity estimate (log intensity, higher = more binding, comparable within an allelic series)"
same,binding signal,HOXC9 [7],"12.5 upbm affinity estimate (log intensity, higher = more binding, comparable within an allelic series)"
same,binding signal,HOXC10 [8],"11.9 upbm affinity estimate (log intensity, higher = more binding, comparable within an allelic series)"
same,binding signal,HOXB9 [9],"11.6 upbm affinity estimate (log intensity, higher = more binding, comparable within an allelic series)"
same,binding signal,HOXC9 [10],"10.9 upbm affinity estimate (log intensity, higher = more binding, comparable within an allelic series)"
same,binding signal,HOXA7 [11],"8.93 upbm affinity estimate (log intensity, higher = more binding, comparable within an allelic series)"
same,binding signal,HOXB6 [12],"11.7 upbm affinity estimate (log intensity, higher = more binding, comparable within an allelic series)"
ATTTATTA,binding signal,HOXB9 [1],"10.1 upbm affinity estimate (log intensity, higher = more binding, comparable within an allelic series)"
same,binding signal,HOXC9 [2],"12.7 upbm affinity estimate (log intensity, higher = more binding, comparable within an allelic series)"
same,binding signal,HOXC10 [13],"12.5 upbm affinity estimate (log intensity, higher = more binding, comparable within an allelic series)"
same,binding signal,HOXB6 [4],"10 upbm affinity estimate (log intensity, higher = more binding, comparable within an allelic series)"
same,binding signal,HOXB9 [5],"12 upbm affinity estimate (log intensity, higher = more binding, comparable within an allelic series)"
same,binding signal,HOXC9 [6],"12.8 upbm affinity estimate (log intensity, higher = more binding, comparable within an allelic series)"
same,binding signal,HOXD13 [14],"10.9 upbm affinity estimate (log intensity, higher = more binding, comparable within an allelic series)"
same,binding signal,HOXC9 [7],"12.7 upbm affinity estimate (log intensity, higher = more binding, comparable within an allelic series)"
same,binding signal,HOXD13 [15],"12 upbm affinity estimate (log intensity, higher = more binding, comparable within an allelic series)"
same,binding signal,HOXC10 [8],"12 upbm affinity estimate (log intensity, higher = more binding, comparable within an allelic series)"
same,binding signal,HOXD13 [16],"11.8 upbm affinity estimate (log intensity, higher = more binding, comparable within an allelic series)"
same,binding signal,HOXB9 [9],"11.7 upbm affinity estimate (log intensity, higher = more binding, comparable within an allelic series)"
same,binding signal,HOXC9 [10],"11.3 upbm affinity estimate (log intensity, higher = more binding, comparable within an allelic series)"
CCTAATCG,binding signal,VENTX [17],"11.4 upbm affinity estimate (log intensity, higher = more binding, comparable within an allelic series)"
same,binding signal,VENTX [18],"12.5 upbm affinity estimate (log intensity, higher = more binding, comparable within an allelic series)"
same,binding signal,VENTX [19],"11.3 upbm affinity estimate (log intensity, higher = more binding, comparable within an allelic series)"
same,binding signal,CRX,"10.8 upbm affinity estimate (log intensity, higher = more binding, comparable within an allelic series)"
ATTTAATG,binding signal,HOXB9 [1],"10.2 upbm affinity estimate (log intensity, higher = more binding, comparable within an allelic series)"
same,binding signal,HOXC9 [2],"13.1 upbm affinity estimate (log intensity, higher = more binding, comparable within an allelic series)"
same,binding signal,HOXA7 [3],"11.3 upbm affinity estimate (log intensity, higher = more binding, comparable within an allelic series)"
same,binding signal,HOXC10 [13],"12.4 upbm affinity estimate (log intensity, higher = more binding, comparable within an allelic series)"
same,binding signal,HOXB6 [4],"10.1 upbm affinity estimate (log intensity, higher = more binding, comparable within an allelic series)"
same,binding signal,HOXB9 [5],"12.3 upbm affinity estimate (log intensity, higher = more binding, comparable within an allelic series)"
same,binding signal,HOXC9 [6],"13 upbm affinity estimate (log intensity, higher = more binding, comparable within an allelic series)"
same,binding signal,MSX2 [20],"11.4 upbm affinity estimate (log intensity, higher = more binding, comparable within an allelic series)"
same,binding signal,HOXD13 [14],"10.7 upbm affinity estimate (log intensity, higher = more binding, comparable within an allelic series)"
same,binding signal,HOXC9 [7],"13 upbm affinity estimate (log intensity, higher = more binding, comparable within an allelic series)"
same,binding signal,HOXC10 [8],"12.2 upbm affinity estimate (log intensity, higher = more binding, comparable within an allelic series)"
same,binding signal,MSX2 [21],"12.2 upbm affinity estimate (log intensity, higher = more binding, comparable within an allelic series)"
same,binding signal,HOXB9 [9],"12.1 upbm affinity estimate (log intensity, higher = more binding, comparable within an allelic series)"
same,binding signal,HOXC9 [10],"11.2 upbm affinity estimate (log intensity, higher = more binding, comparable within an allelic series)"
same,binding signal,MSX2 [22],"12 upbm affinity estimate (log intensity, higher = more binding, comparable within an allelic series)"
same,binding signal,HOXA7 [11],"8.91 upbm affinity estimate (log intensity, higher = more binding, comparable within an allelic series)"
same,binding signal,HOXB6 [12],"11.9 upbm affinity estimate (log intensity, higher = more binding, comparable within an allelic series)"
GGCGATTA,binding signal,VENTX [17],"11 upbm affinity estimate (log intensity, higher = more binding, comparable within an allelic series)"
same,binding signal,ALX1 [23],"8.58 upbm affinity estimate (log intensity, higher = more binding, comparable within an allelic series)"
same,binding signal,ALX1 [24],"8.54 upbm affinity estimate (log intensity, higher = more binding, comparable within an allelic series)"
same,binding signal,ALX1 [25],"9.05 upbm affinity estimate (log intensity, higher = more binding, comparable within an allelic series)"
